The values that follow come from PubChem BioAssay (NCATS).

What all share (assay): qHTS profiling for inhibitors of Plasmodium falciparum proliferation (AID 504749); also: nearly all actives have a fitted effect of over 60% in size
What all share (settings): P. falciparum in erythrocytes, SYBR Green DNA, 72 h; series mostly up to 28.7 µM

In one assay the test system is CP185. In short, it runs like this: (§1)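 SYBR Green fluorescence of parasite DNA, read after lysis and overnight dark incubation, measured growth over 72 h in erythrocyte culture at 0.3% parasitemia and 2.5% hematocrit. Data normalised to DMSO and 0.29 uM artemisinin, with plate-drift correction.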
In another assay the test system is CP191. In short, it runs like this: as §1
The next assay has as its system CP192. In short, it runs like this:
as §1

The subject of another assay is CP194. An outline of the steps: as §1
The next assay deals with CP201. In short, it runs like this:
as §1

The test system of a further assay is CP203. In short, it runs like this: as §1
The test system of the next assay is CP211. In short, it runs like this:
as §1

A further assay deals with CP215. In short, it runs like this: as §1
A further assay has as its system CP217. An outline of the steps:
as §1

Another assay concerns CP237. An outline of the steps:
as §1

Results filed as inconclusive are left out. Calls of active or inactive are those of the source. Calls follow the shape of the dose curve; as a rule, active = well fitted inhibition curve with a large enough effect; inconclusive = small, poorly fitted or top-dose-only effect; inactive = flat fitted curve, though single readings scatter. Where a SMILES comes first, the peptide text is derived from it. [ ]: non-standard residue; d: D form. pGlu = O=C1CC[C@@H](C(=O)O)N1; Thz = O=C(O)[C@@H]1CSCN1
Potency is read from the fitted curve at half-maximal effect.

For `O=C(O)[C@H](O)[C@@H](O)[C@H](O)[C@H](O)CO`, the Potency entry in the assay on CP185, with CP191, in the assay on CP192, with CP194, in the assay with CP201 and in the assay on CP203 was “inactive” throughout. For the same compound, the Potency entry with CP211, in the assay on CP215, with CP217 and with CP237 was “inactive” throughout.
On to `CCCCC[C@H](O)/C=C/[C@@H]1[C@@H](C/C=C\CCCC(=O)O)[C@@H](O)C[C@H]1O`, for which the Potency entry with CP185, in the assay with CP191, in the assay with CP192, with CP194, in the assay on CP201 and with CP203 was “inactive” throughout. The Potency result with CP211, with CP215, with CP217 and in the assay with CP237 was “inactive” throughout.
With `C=CC(N)CCC(=O)O` (stereo not drawn), the Potency result with CP185, in the assay on CP191, in the assay with CP192, with CP194, with CP201 and in the assay on CP211 was “inactive” throughout. For the same compound, the Potency result in the assay on CP215, in the assay on CP217 and in the assay on CP237 was “inactive” in each case.
For the compound `CN1[C@@H]2CC[C@H]1CC(OC(=O)C(CO)c1ccccc1)C2` (stereo partly drawn), the Potency result in the assay on CP185, in the assay on CP191, in the assay on CP192, in the assay with CP194, in the assay on CP201 and with CP203 was “inactive” in each case. The Potency result in the assay with CP211, with CP215, in the assay with CP217 and with CP237 was “inactive” throughout.
With `CC1(C)C[C@@H]1C(=O)N/C(=C\CCCCSC[C@H](N)C(=O)O)C(=O)O`, the Potency result in the assay with CP185, in the assay on CP191, in the assay with CP192, in the assay on CP194, in the assay with CP201 and in the assay with CP203 was “inactive” in each case. Moreover, the Potency result in the assay on CP211, in the assay with CP215, with CP217 and in the assay on CP237 was “inactive” each time.
`CCC1C(=O)OCC1Cc1cncn1C` (stereo not drawn): the Potency result in the assay with CP185, with CP191, with CP192, in the assay with CP194, with CP201 and in the assay with CP203 was “inactive” throughout. Moreover, the Potency entry in the assay with CP211, in the assay on CP215, with CP217 and with CP237 was “inactive” each time.
As for `Cc1ccccc1CNc1ncnc2c1ncn2C1OC(CO)C(O)C1O` (stereo not drawn), the Potency entry in the assay with CP185, with CP191, in the assay with CP192, in the assay with CP194, in the assay on CP201 and with CP203 was “inactive” in each case. Also, the Potency entry in the assay with CP211, with CP215, with CP217 and in the assay with CP237 was “inactive” each time.
For `Cc1c(Nc2ncccc2C(=O)O)cccc1C(F)(F)F`, the Potency result in the assay with CP185, in the assay on CP191, in the assay with CP192, with CP194, in the assay with CP201 and in the assay on CP203 was “inactive” each time. The Potency entry with CP211, in the assay on CP215, in the assay with CP217 and in the assay with CP237 was “inactive” throughout.
Take `O=C(O)[C@H](CC(=O)N1C[C@H]2CCCC[C@H]2C1)Cc1ccccc1`: the Potency result in the assay on CP185, in the assay with CP191, in the assay with CP192, with CP194, with CP201 and in the assay with CP211 was “inactive” in each case. The Potency result in the assay on CP215, in the assay on CP217 and in the assay with CP237 was “inactive” each time.
As to `CCOC(=O)c1ccccc1O`, the Potency entry in the assay on CP185, in the assay on CP191, in the assay on CP192, in the assay on CP194, in the assay with CP201 and in the assay on CP211 was “inactive” throughout. Also, the Potency entry in the assay on CP215, in the assay on CP217 and in the assay with CP237 was “inactive” in each case.
As for `CC(C(=O)O)c1ccc2c(c1)[nH]c1ccc(Cl)cc12` (stereo not drawn), the Potency result in the assay on CP185, in the assay on CP191, in the assay with CP192, with CP194, with CP201 and with CP211 was “inactive” throughout. Further, the Potency entry in the assay on CP215, with CP217 and in the assay with CP237 was “inactive” in each case.
Turning to `Oc1c(Br)cc(Br)c2cccnc12`, the Potency entry in the assay with CP185, in the assay on CP191, in the assay with CP192, in the assay on CP194, in the assay with CP201 and with CP203 was “inactive” each time. In addition, the Potency result with CP211, in the assay with CP215, in the assay on CP217 and with CP237 was “inactive” each time.
As for `O=C1CC[C@@H](C(=O)N2CSC[C@H]2C(=O)O)N1` ([pGlu]-[Thz]-OH), the Potency result with CP185, in the assay with CP191, in the assay on CP192, with CP194, in the assay with CP201 and with CP203 was “inactive” in each case. Moreover, the Potency entry in the assay with CP211, in the assay with CP215, with CP217 and with CP237 was “inactive” each time.
Take `C#C[C@]1(O)CC[C@H]2[C@@H]3CCc4cc(O)ccc4[C@H]3CC[C@@]21C`: the Potency entry with CP185, in the assay on CP191, with CP192, with CP194, with CP201 and in the assay with CP203 was “inactive” in each case. Further, the Potency entry in the assay with CP211, in the assay with CP215, with CP217 and with CP237 was “inactive” in each case.
Consider `c1ccc2sc(SSc3nc4ccccc4s3)nc2c1`, for which the Potency entry in the assay on CP185, in the assay on CP191, in the assay on CP192, in the assay with CP194, in the assay on CP201 and in the assay with CP211 was “inactive” each time. Besides, the Potency entry in the assay on CP215, in the assay with CP217 and in the assay with CP237 was “inactive” throughout.
In the case of `[O-][n+]1ccccc1SSc1cccc[n+]1[O-]`, the Potency with CP185 is 1120 nM (active); with CP191, 1260 nM (active); in the assay on CP192, 1350 nM (active); in the assay with CP194 it was 1070 nM (active); in the assay on CP201, 1900 nM (active); in the assay on CP211, 1070 nM (active). In addition, the Potency in the assay on CP215 was 1350 nM (active); in the assay on CP217, 1260 nM (active); with CP237 it was 891 nM (active).
Turning to `COc1cc(CNC(=O)CCCC/C=C/C(C)C)ccc1O`, the Potency entry in the assay on CP185, in the assay with CP191, in the assay with CP192, in the assay with CP194, in the assay on CP201 and in the assay with CP211 was “inactive” in each case. The Potency result in the assay with CP215, in the assay on CP217 and in the assay with CP237 was “inactive” in each case.
